Measurements as given in PubChem BioAssay (EPA / NIEHS).
“And” between values parts separate entries of the source, which are not always exact repeats. Equal values may be shown once. Some structures have more than one record in an assay (separate samples or runs), and their calls can disagree. The source made the active and inactive calls. How the source made its calls: active means hit-call score of the fitted dose curve at least 0.9, where 1 is the maximum; inactive means score below 0.9.

Target: Bile acid receptor (Homo sapiens) (UniProt Q96RI1)
Sequence (Q96RI1 whole entry, looked up): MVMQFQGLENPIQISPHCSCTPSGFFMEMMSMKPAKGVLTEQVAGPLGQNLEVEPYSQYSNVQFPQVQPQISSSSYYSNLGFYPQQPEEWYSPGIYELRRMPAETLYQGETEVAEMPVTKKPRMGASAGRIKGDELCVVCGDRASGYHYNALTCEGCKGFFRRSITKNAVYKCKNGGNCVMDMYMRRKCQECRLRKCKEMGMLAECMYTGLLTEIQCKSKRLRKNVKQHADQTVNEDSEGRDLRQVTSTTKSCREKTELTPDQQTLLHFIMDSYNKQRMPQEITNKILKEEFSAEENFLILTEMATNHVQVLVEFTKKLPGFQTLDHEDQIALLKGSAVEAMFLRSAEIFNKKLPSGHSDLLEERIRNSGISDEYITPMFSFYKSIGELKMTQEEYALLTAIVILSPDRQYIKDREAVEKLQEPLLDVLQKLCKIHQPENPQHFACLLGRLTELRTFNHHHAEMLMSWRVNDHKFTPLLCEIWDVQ
Assay: ATG_IR1_CIS: Attagene CIS-FACTORIAL HepG2 Assay for human Nuclear Receptor Subfamily 1 Group H Member 4 (NR1H4), IR1 submotif (AID 2282946)
Conditions: IR1 reporter transcription, actives raise or lower the signal
Description: ATG_CIS is a cell-based, multiplexed-readout assay that uses HepG2, a human liver cell line, with measurements taken at 24 hours after chemical dosing in a 24-well plate.ATG_IR1_CIS is one of 52 assay component(s) measured or calculated from the ATG_CIS assay. It is designed to make measurements of mRNA induction, a form of inducible reporter, as detected with fluorescence intensity signals by Reverse transcription polymerase chain reaction (RT-PCR) and Capillary electrophoresis technology.Data from the assay component ATG_IR1_CIS was analyzed into 1 assay endpoint. This assay endpoint, ATG_IR1_CIS, was analyzed with bidirectional fitting relative to DMSO as the negative control and baseline of activity. Using a type of inducible reporter, measures of mRNA for gain or loss-of-signal activity can be used to understand the reporter gene at the transcription factor-level as they relate to the gene NR1H4. Furthermore, this assay endpoint can be referred to as a primary readout, because this assay has produced multiple assay endpoints where this one serves a reporter gene function. To generalize the intended target to other relatable targets, this assay endpoint is annotated to the nuclear receptor intended target family, where the subfamily is non-steroidal.
Human liver HepG2 cells are transiently transfected with multiple reporter transcription units (MRTUs) in 6-well plates using FuGene 6 reagent (Roche; 3 ml FuGene/1 mg DNA). The MRTU constructs are regulated by a cis-regulating element (promoter). […] A major difference between the CIS and TRANS system is that in CIS activities of endogenous TFs are measured, whereas the TRANS assay evaluates changes in activities of exogenous, chimeric NR-Gal4 proteins. […] At the end of 24 hour incubation, total RNA was isolated using TriZol reagent (Invitrogen). The isolated RNA is then reverse-transcribed using oligo(dT) primer and Mo-MLV reverse transcriptase (Invitrogen) with DNAse I (Ambion) treatment for 30 min. The one-tenth of the produced cDNA was amplified by PCR using Taq DNA polymerase (Invitrogen) and two reporter sequence-specific primers. The PCR products were fluorescently labeled by primer extension with 6-arboxyfluorescein (6-FAM) 5'-labeled reporter sequence-specific primer (2 min at 95 C, 20 s at 68 C and 10 min at 72 C) and these products were digested with 5U of HpaI (New England Biolabs) for 2h at 37 C. The fragments were purified using Qiaquick PCR columns (Qiagen), analyzed on an ABI 3130xL genetic analyzer (Applied Biosystems) with peak positions identified by using a set of X-rhodamine (ROX)-labeled MapMarker1000 molecular weight standards (BioVentures). The raw capillary electrophoresis data was processed using Attagraph software (Attagene).

Row | SMILES | outcome | AC50
1 | CC(C)CCCCCCOC(=O)CCCCC(=O)OCCCCCCC(C)C | inactive | 
2 | CCCCC(CC)COC(=O)CCCCC(=O)OCc1ccccc1 (stereo not given) | inactive | 
3 | c1ccc2cc3c(ccc4ccccc43)cc2c1 | inactive | 621 nM (active) and 25.4 µM (active) and 1.92 µM (active)
4 | NC(=O)N1C(=O)C(C(=O)c2cc(Cl)cs2)c2cc(F)c(Cl)cc21 (stereo not given) | inactive | 
5 | CCCOC(=O)c1ccc(O)cc1 | inactive | 
6 | CC(C)(C)c1cccc(C(C)(C)C)c1O | inactive | 
7 | COc1ccc([N+](=O)[O-])cc1N | inactive | 
8 | CC(C)(C)c1ccc(O)c(C(C)(C)C)c1 |  | 5.79 µM (active)
9 | CCCCOCCO | inactive | 
10 | CCCCCCCCCCCCCCCS(=O)(=O)Oc1ccccc1 | inactive | 
11 | O=c1c(-c2ccc(O)cc2)coc2cc(O)ccc12 | inactive | 52.6 µM (active) and 100 µM (active)
12 | CC#C[C@]1(O)CC[C@H]2[C@@H]3CCC4=CC(=O)CCC4=C3[C@@H](c3ccc(N(C)C)cc3)C[C@@]21C | inactive | 8.96 µM (active) and 9.17 µM (active) and 10.6 µM (active)
13 | O=C(OCCOCCOC(=O)c1ccccc1)c1ccccc1 | inactive | 
14 | CC[C@H](c1ccc(O)cc1)[C@@H](CC)c1ccc(O)cc1 | inactive | 11.1 µM (active)
15 | NC(=O)N(O)[C@@H]1C=C[C@H](Oc2cccc(Oc3ccc(F)cc3)c2)C1 | inactive | 
16 | CC(C)(C)c1cc(C(C)(C)C)c(O)c(C(C)(C)C)c1 |  | 698 nM (active) and 2.29 µM (active)

Row | SMILES | outcome | AC50
17 | CCCCCCCCOC(=O)CCCCCCCCC(=O)OCCCCCCCC | inactive | 
18 | COC(=O)CCCCC(=O)OC | inactive | 
19 | Cc1cc(C)c(O)c(C)c1 | inactive | 
20 | CCc1nn(C2CCCCC2)c2cc(C3(C#N)CCC(C(=O)O)CC3)ccc12 (stereo not given) | inactive | 
21 | CCCCCCCCCCCCN1CCCC1=O | inactive | 
22 | CC(=O)CC(C)(C)O | inactive | 
23 | c1ccc2c(c1)ccc1ccccc12 | inactive | 
24 | CCCCCCCCCCCCCC[N+](C)(C)C | inactive | 9.85 µM (active)
25 | O=C1OC2(c3ccccc31)c1cc(Br)c(O)c(Br)c1Oc1c2cc(Br)c(O)c1Br | inactive | 
26 | OC1CCC(C2CCCCC2)CC1 (stereo not given) | inactive | 100 µM (active)
27 | CC(=O)NC1(c2cccc(F)c2)CCN(CC[C@@]2(c3ccc(Cl)c(Cl)c3)CN(c3ccccc3)C(=O)CO2)CC1 | inactive | 
28 | CC[C@H](C)[C@@H](C(=O)O)n1sc2ccccc2c1=O | inactive | 
29 | Oc1cc2ccccc2c2ccccc12 | inactive | 
30 | OCCC(F)(F)C(F)(F)C(F)(F)C(F)(F)C(F)(F)C(F)(F)F | inactive | 187 µM (active)
31 | Oc1cccc(O)c1 | inactive | 
32 | CCC(=C(c1ccc(O)cc1)c1ccc(OCCN(C)C)cc1)c1ccccc1 | inactive | 1.45 µM (active)
